This is a sample that favours compounds with a hit; in the whole collection about 1.8% have one here.
KLF5 inh: KLF5 expression inhibitors, primary screen, DLD-1 cells, luminescence | DLD-1 KLF5 promoter-luciferase reporter | AID 1700, 2009 | 290,000 compounds, 0.23% hits | inhibition, % at 5 µM;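 active = inhibition above a per-plate limit of that plate's mean compound inhibition plus 3 SD, cut at about 60% in these data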;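 note: 0% = DMSO wells and 100% = LY294002 at 200 µM; higher means less KLF5 promoter-driven luciferase light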
APP transl inh: inhibitors of APP translation via 5'UTR reporter, primary screen, APP 5'UTR luciferase, SH-SY5Y cells | SH-SY5Y APP 5'UTR-luciferase reporter, luminescence | inhibition, % at 2 µM | 190,000 compounds, 0.82% hits;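 active = inhibition above a set limit, derived from the sample mean plus 3 SD, cut at about 45% in these data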
Ba/F3 V617F tox: reduced viability of JAK2V617F-dependent Ba/F3 cells, primary screen, JAK2V617F inhibitor project, cell-based, Ba/F3 EpoR-JAK2V617F, luminescence; ATP luminescence; inhibition, % at 5.6 µM; 220,000 compounds, 1.1% hits; AID 1446, 2008;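 active = inhibition above the campaign mean plus 3 SD over all tested compounds, cut at about 24% in these data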;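 note: cytokine-independent growth of Ba/F3 cells driven by EpoR plus mutant JAK2; 0% = DMSO-treated cells and 100% = JAK inhibitor I control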
BaF3 parental: parental Ba/F3 cell viability inhibition, counter-screen for JAK2V617F inhibitor project, murine pro-B, CellTiter-Glo luminescence | CellTiter-Glo ATP luminescence | inhibition, % at 5.6 µM | 220,000 compounds, 1.1% hits | AID 1486, 2009;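 active = inhibition above a per-campaign cutoff, the mean inhibition of all tested compounds plus 3 SD, cut at about 27% in these data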;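 note: 0% = DMSO wells and 100% = JAK Inhibitor I control wells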
IEC-6 cytotox: cytotoxicity in IEC-6 intestinal epithelial cells, primary screen, cytotoxicity control for KLF5 inhibitor project, cell-based, luminescence | IEC-6 cytotoxicity, luminescence viability | 290,000 compounds, 0.78% hits | inhibition, % at 5 µM;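 note: 0% = plate median of test compound wells and 100% = cytotoxic reference compound wells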
IEC-6 cytotox cf: cytotoxic compounds in IEC-6 epithelial cells, confirmation, cytotoxicity control, cell-based, luminescence; shares compounds with IEC-6 cytotox; IEC-6 rat intestinal epithelial viability; inhibition, % at 5 µM; 1,900 compounds, 63% hits; AID 1907, 2009;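 note: 0% = vehicle and 100% = reference cytotoxic drug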
* = called active by the depositor; . = not tested or not shown. Cut-off read from the data, not from the text of the source, unless noted: active = inhibition above about 22%; inactive = the rest.

SMILES | KLF5 inh | APP transl inh | Ba/F3 V617F tox | BaF3 parental | IEC-6 cytotox | IEC-6 cytotox cf
CCCn1c(N)cc(=O)n(CCC)c1=O | 3.1 | -11.7 | 10.1 | 4.9 | 7.6 | .
Cc1ccc(CNS(=O)(=O)c2c(C)[nH]c(C)c2C(=O)N2CCCCC2)cc1 | -11.7 | . | . | . | -0.3 | .
FC(F)(F)c1ccc(NC(=S)NCc2ccccc2)cc1 | -23.8 | 4.5 | 0.1 | 3.9 | -1.1 | .
COc1cc(CCC(=O)Nc2ncc(C)s2)cc(OC)c1OC | -5.1 | . | . | . | 2.1 | .
Cc1nn(-c2ccccc2)c(N)c1N=Nc1cccnc1 | -27.9 | -51.1 | 1.1 | 5.9 | 7.5 | .
CSCCC(=O)Nc1nc(-c2ccccn2)cs1 | 19.8 | 7.4 | 0.0 | 4.8 | 1.7 | .
Cc1cccc(NC(=O)c2ccc([N+](=O)[O-])o2)c1C | -16.9 | 5.4 | 4.6 | -7.8 | 34.0* | 23.0*
Oc1cc2c(cc1CN1CCc3ccccc3C1)OCO2 | -18.6 | . | . | . | 5.5 | .
O=S(=O)(Nc1cccc2cccnc12)c1ccc(S(=O)(=O)N2CCCC2)cc1 | 7.2 | -3.9 | 2.9 | 6.4 | 31.5* | 35.5*
CCc1ccc(NC(=O)CSC2=C(C#N)C(c3ccco3)C3=C(CCCC3=O)N2)cc1 (stereo not drawn) | -30.2 | -21.7 | -7.1 | -0.8 | -1.1 | .
C/C(=N\NC(=O)Cc1ccc(Cl)cc1)c1ccccc1O | -6.9 | . | . | . | 28.3* | 29.0*
Cn1c(=O)c([N+](=O)[O-])c(Cl)c2ccccc21 | 15.0 | 57.4* | 2.7 | 6.8 | 48.0* | 64.3*
CC1c2cc3c(cc2CCN1C(=O)c1ccc(Br)cc1)OCCCO3 (stereo not drawn) | 6.8 | . | . | . | 39.4* | 37.0*
CN1/C(=C/c2cccc[n+]2CCO)Sc2ccccc21 | -18.1 | . | . | . | 3.0 | .
Cc1ccc(Nc2nc(N)nc(-c3oc4ccccc4c3C)n2)cc1 | 58.1 | 92.0* | 75.7* | 75.9* | 83.1* | 79.4*
Cc1cc(-c2ccccc2)nc(N2CCN(c3ccccn3)CC2)n1 | -24.8 | -11.3 | 2.4 | 1.1 | 25.6* | 41.4*
Cc1ccc(N/N=C(\Cc2nc3ccccc3[nH]2)c2ccccc2)cc1 | 4.9 | 92.4* | 14.0 | 19.2 | 55.3* | 60.9*
Cc1ccc(C(C)C)c(OCc2ccc(C(=O)N/N=C/c3cccc(O)c3O)cc2)c1 | 34.2 | 79.7* | 96.8* | 89.9* | 41.4* | 78.0*
C#Cc1cccc(NC(=O)c2ccc3c(c2)C(=O)N(Cc2cccnc2)C3=O)c1 | 6.5 | . | . | . | 3.9 | .
CCN(Cc1ccncc1)Cc1cn[nH]c1-c1ccc(OC)cc1F | -24.2 | 8.2 | -1.5 | 5.9 | 4.8 | .
CN1CCc2cc3c(c4c2[C@H]1[C@H](O)c1ccccc1-4)OCO3 | -8.4 | 3.5 | 64.8* | 64.7* | 43.5* | 4.5
Cc1nc(NC(=O)CCc2ccccc2)sc1C | -65.0 | . | . | . | 5.9 | .
CCOC(=O)c1cc(C)n(Cc2ccc(OCC)c(OC)c2)c1C | -29.4 | 25.8 | 0.7 | 4.1 | 2.9 | .
CCc1nc(N)nc(N)c1-c1ccc(Cl)cc1 | 13.2 | -9.3 | 96.6* | 97.0* | 49.4* | 35.6*
Cc1cccn2c(=O)c3cc(C(=O)NCc4cccnc4)c(=N)n(CC4CCCO4)c3nc12 (stereo not drawn) | -14.9 | . | . | . | 3.6 | .
SMILES | KLF5 inh | APP transl inh | Ba/F3 V617F tox | BaF3 parental | IEC-6 cytotox | IEC-6 cytotox cf
Cc1ccc(S(=O)(=O)Nc2cccc3cccnc23)c([N+](=O)[O-])c1 | -6.1 | . | . | . | 66.1* | 47.3*
Cc1cnc(NC(=O)c2nn(C)cc2[N+](=O)[O-])s1 | -12.8 | 34.0 | 20.1 | -0.6 | 11.7 | .
O=C(N/N=C/c1ccc(Cl)cc1)c1cc(-c2cccnc2)nc2ccccc12 | -22.7 | 44.5 | -2.1 | 7.6 | 1.8 | .
COC(=O)Nc1ccc(S(=O)(=O)N2c3ccccc3CCC2C)cc1 (stereo not drawn) | 31.1 | 60.6* | 56.5* | 40.9* | 47.7* | 52.6*
O=C(Nc1nc2c(s1)CCCC2)C1CCCN1C(=O)c1cccs1 (stereo not drawn) | -15.0 | 6.0 | 2.7 | 3.3 | -2.7 | .
O=C(NCCC(=O)N1CCC2(CC1)NCCc1[nH]cnc12)c1ccc(F)c(F)c1 | -15.5 | . | . | . | -7.7 | .
CC(C)OC(=O)c1cc2c(ccn2C)n1CC(=O)N1CCC(Cc2ccccc2)CC1 | 5.4 | 4.4 | 4.8 | 7.9 | 40.3* | 6.9
O=C(CCl)N(c1ccccc1)c1c[nH]c2ccccc12 | 0.8 | 32.0 | 101.1* | 50.0* | 33.8* | 10.3
Cc1ccc(-n2nc3c(N4CCC(C(=O)NCCc5ccccc5C)CC4)nnc(C)c3c2C)cc1 | -2.1 | . | . | . | 22.6* | 34.2*
Cn1cc([N+](=O)[O-])c(C(=O)Nc2ccc(C3CCCCC3)cc2)n1 | -149.5 | -26.6 | 0.2 | 1.9 | 25.3* | 30.4*
Cc1ccc(S(=O)(=O)NCc2ccc(C(=O)NC3CCCCC3)cc2)cc1 | -16.7 | . | . | . | -4.8 | .
CC1=CC(C)(C)N(S(=O)(=O)c2ccc(F)cc2)c2ccc(C)cc21 | -27.0 | 10.4 | -2.2 | -0.2 | 7.0 | .
Cc1nc2ncccn2c1-c1csc(Nc2ccc(O)cc2)n1 | -80.0 | 12.8 | 82.4* | 77.4* | 25.0* | 6.8
CC(=O)Nc1nc(-c2ccc3ccccc3c2)cs1 | -140.5 | . | . | . | 7.6 | .
COc1cc(C(=O)Nc2ccc(NC(=O)C3CC3)nc2)cc(OC)c1OC | -10.7 | -1.5 | 0.5 | 7.8 | 95.1* | 9.8
O=[N+]([O-])c1ccc(-[n+]2nc(-c3ccccc3)nn2-c2ccccc2)cc1 | -24.5 | . | . | . | 10.5 | .
Cc1cc(C)c(S(=O)(=O)N2CCN(S(=O)(=O)N3CCOCC3)CC2)c(C)c1 | -14.8 | . | . | . | 1.4 | .
COc1cc(CCC(=O)Nc2nnc(C)s2)cc(OC)c1OC | 46.5 | . | . | . | 47.8* | 34.6*
O=C(NNC(=O)C12CC3CC(CC(C3)C1)C2)c1ccccn1 | 39.2 | . | -4.0 | -1.6 | 22.1* | 38.9*
O=c1[nH]c(NCc2ccco2)nnc1Cc1ccccc1Cl | 17.7 | 12.5 | 3.8 | 12.4 | 22.2* | 14.1
COC(=O)c1ccccc1NC(=O)c1cnn2cccnc12 | -24.8 | -4.2 | -2.5 | 0.7 | 0.8 | .
CC(=O)NC1=NN(C(C)=O)C(C)(c2cccs2)S1 (stereo not drawn) | 8.2 | 5.4 | 62.1* | 61.6* | 56.5* | 38.0*
CCN(CC(=O)Nc1cccc(OC)c1)CC(=O)Nc1ccc(C)cc1Cl | -0.6 | -19.7 | -0.9 | 6.5 | 0.6 | .
Cc1oc(-c2cccc(Cl)c2)nc1CN1CCC(C(=O)NCCCN2CC(C)CC(C)C2)CC1 (stereo not drawn) | -26.7 | . | . | . | 22.1* | 52.9*
COc1cc2nc(=S)n3[nH]c(COc4ccccc4C)nc3c2cc1OC | -0.5 | -1.8 | 1.4 | 4.8 | -1.1 | .
